For 57 molecules, activity change, negative = inhibition results are on record in PubChem BioAssay AID504652 (National Center for Advancing Translational Sciences (NCATS), 2011).

Out of some 360,000 compounds screened, about 11,000 (3.1%) were called active. Shown is part of a subset that was picked to be rich in actives. A number with no mark means an inactive call. Cut-off read from the data, not from the text of the source: active = activity change below about -30%; inactive = the rest.
% is set by controls: 0 for no effect and ±100 for the full control effect.

For the experiment, the target named is D(1A) dopamine receptor (Homo sapiens) (UniProt P21728). Put plainly: Antagonist of Human D 1 Dopamine Receptor: qHTS. The note with it: HEK293 TREx D1 cells, calcium flux, dopamine EC80; at 10 µM; stronger effect = lower value. In a few lines: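 Antagonism measured as reduced calcium response to an EC80 dopamine addition following 180 s compound pre-read; cells were inducible HEK293 Trex D1 plated overnight at 30 C, read kinetically at 1 cycle/sec.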
Chain of D(1A) dopamine receptor (Homo sapiens) (P21728 whole entry, looked up): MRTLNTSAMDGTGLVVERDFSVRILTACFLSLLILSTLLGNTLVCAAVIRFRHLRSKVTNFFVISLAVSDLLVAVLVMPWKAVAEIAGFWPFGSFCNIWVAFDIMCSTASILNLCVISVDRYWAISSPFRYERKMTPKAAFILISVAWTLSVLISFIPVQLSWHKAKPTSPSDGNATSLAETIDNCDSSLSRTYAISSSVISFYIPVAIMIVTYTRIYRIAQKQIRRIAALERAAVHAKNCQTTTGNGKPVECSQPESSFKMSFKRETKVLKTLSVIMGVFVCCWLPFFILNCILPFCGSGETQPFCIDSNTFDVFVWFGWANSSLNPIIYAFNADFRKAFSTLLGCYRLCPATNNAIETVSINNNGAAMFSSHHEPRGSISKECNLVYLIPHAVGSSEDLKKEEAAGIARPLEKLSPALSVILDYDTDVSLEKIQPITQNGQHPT
(qHTS replaces the single test concentration by a dilution series.)
With `CCc1sc(C(=O)N2CCN(CC(=O)Nc3cccc(F)c3)CC2)cc1C`, the activity change, negative = inhibition is -30.4% (active).

With `COc1cccc(CNc2nccn(-c3ccc(OC)c(OC)c3)c2=O)c1`, the activity change, negative = inhibition is 6.9%.

With `CC(=O)Nc1ccc(NC(=O)C2CCCN(S(=O)(=O)c3ccc4c(c3)CCCC(=O)N4)C2)cc1` (configuration not stated), the activity change, negative = inhibition is 0.61%.

Consider `CN(c1ccc(C(=O)N2CCc3ccccc3C2)cc1)S(C)(=O)=O`, for which the activity change, negative = inhibition is 1.19%.

For the molecule `O=C(COc1ccccc1F)NNC(=O)c1ccc(N2CCCCC2)c([N+](=O)[O-])c1`, the activity change, negative = inhibition is -3.15%.

For `CCN(CC)C(=O)C(=O)c1cn(CC(=O)NCc2ccc3c(c2)OCO3)c2ccccc12`, the activity change, negative = inhibition was -3.14%.

`O=C(NCc1ccc(Cl)cc1)c1ccc2c(c1)nnn2C1CCCC1`: the activity change, negative = inhibition is -8.94%.

Regarding `Cc1ccc(Cn2c(CCCNC(=O)C3CCCCC3)nc3ccccc32)cc1`, the activity change, negative = inhibition was 10.5%.

For the molecule `CCOc1ccc(N(CC(=O)NCCc2ccc(F)cc2)S(=O)(=O)c2ccccc2)cc1`, the activity change, negative = inhibition was -32.1% (active).

Take `CCCN(C(=O)Cn1ncc2c([nH]c3ccc(C)cc32)c1=O)c1ccccc1C`: the activity change, negative = inhibition was 11.2%.

Take `COc1ccccc1-c1cc(C(F)(F)F)nc(S(=O)(=O)CCCC(=O)Nc2cc(C)ccc2O)n1`: the activity change, negative = inhibition was -0.269%.

Consider `O=C(Nc1ccncc1)Nc1ccc(F)cc1`, for which the activity change, negative = inhibition was 9%.

Turning to `NC1=NC(c2cc(F)cc(F)c2)n2c(nc3ccccc32)N1` (configuration not stated), the activity change, negative = inhibition is 0.602%.

With `C/C(=C\C(=O)c1ccccc1)Nc1cccc(O)c1`, the activity change, negative = inhibition is -30.1% (active).

On to `COc1cccc(C(=O)Nc2ccc(-c3cc(C(F)(F)F)nn3-c3ccccc3)cc2)c1`, for which the activity change, negative = inhibition was -9.33%.

As for `CCOc1ccccc1Nc1ccc(C(=O)O)cc1[N+](=O)[O-]`, the activity change, negative = inhibition is -11.5%.

As for `Cc1ccc(-c2onc(C)c2C)cc1S(=O)(=O)Nc1ccccn1`, the activity change, negative = inhibition was -4.41%.

Regarding `CC(C)c1ccc(Cn2c(COc3ccccc3)nc3ccccc32)cc1`, the activity change, negative = inhibition was 0.116%.

With `Cn1ccc2cc(S(=O)(=O)N3CCCC(C(=O)NCc4ccccc4F)C3)ccc21` (configuration not stated), the activity change, negative = inhibition is -17.1%.

On to `CN(c1ccccc1)S(=O)(=O)c1cccc(NC(=O)Cc2c(F)cccc2Cl)c1`, for which the activity change, negative = inhibition was -47.4% (active).

As for `Cc1ccc(C)c2sc(NC(=O)c3ccc(S(=O)(=O)N4CCCC4)cc3)nc12`, the activity change, negative = inhibition was 5.67%.

`O=C(Nc1ccc(Cl)cc1)OCc1cc(-c2ccccc2)on1`: the activity change, negative = inhibition is -17%.

`NC(=O)CC[C@@H]1NC(=O)[C@H](CO)NC(=O)c2cc([N+](=O)[O-])cc(I)c2NCC[C@@H](C(N)=O)NC1=O`: the activity change, negative = inhibition was -14%.

Take `O=C(O)CCC(=O)N(Cc1ccccc1)Cc1ccccc1`: the activity change, negative = inhibition was -11.6%.

`O=C(Nc1nnc(C2CC2)s1)C1=NN(C2CCS(=O)(=O)C2)C(=O)CC1` (configuration not stated): the activity change, negative = inhibition is -30.2% (active).

Regarding `O=C(CN1CCc2ccccc2C1)Nc1cccc(S(=O)(=O)N2CCOCC2)c1`, the activity change, negative = inhibition is 27.4%.

Consider `O=C(CSc1nccn1Cc1ccc(Cl)cc1)NCc1ccccc1`, for which the activity change, negative = inhibition was -34.5% (active).

On to `COc1ccc(N2CCN(c3cc(C)nc4nncn34)CC2)cc1`, for which the activity change, negative = inhibition was -2.83%.

On to `CCN1CCN(Cc2c(O)ccc3oc(C)c(C(=O)Nc4ccc(C)cc4C)c23)CC1`, for which the activity change, negative = inhibition is 7.06%.

Regarding `COc1ccc(S(=O)(=O)Nc2cccc3cccnc23)c(N)c1`, the activity change, negative = inhibition is 8.2%.

As to `COc1ccc(O)c(C(=O)c2cnc3c(c2)c(-c2ccc(F)cc2)c(C#N)c(=O)n3C)c1`, the activity change, negative = inhibition is 0.727%.

Turning to `O=C(CSc1nnc(C2CC2)n1Cc1ccccc1)Nc1cccnc1Cl`, the activity change, negative = inhibition was 8.52%.

With `CCN(CC)CCC(c1cc(OC)c(OC)c(OC)c1)c1c(OC)cc(OC)c2c(-c3ccccc3)cc(=O)oc12` (configuration not stated), the activity change, negative = inhibition is 18.1%.

`COC(=O)c1ccc(Oc2nc(NC(C)C)nc(SC)n2)cc1`: the activity change, negative = inhibition is -9.38%.

In the case of `CN1CCN(c2ccc(NC(=O)COc3ccc(Cl)cc3Cl)cc2)CC1`, the activity change, negative = inhibition is -32% (active).

Regarding `COc1ccccc1C(=O)Nc1ccc(C)c(S(=O)(=O)N2CCCCC2)c1`, the activity change, negative = inhibition was -2.3%.

As for `Cc1cccc(CC(=O)N2CC(=O)Nc3ccc(F)cc3C2c2ccccc2)c1` (configuration not stated), the activity change, negative = inhibition was -5.67%.

In the case of `CC(C)CNS(=O)(=O)c1ccc(CCC(=O)NCc2ccc(Cl)cc2)cc1`, the activity change, negative = inhibition is 3.95%.

In the case of `Cc1ccc(C(=O)NCCSc2c(C)[nH]c3ccccc23)cc1C`, the activity change, negative = inhibition was -23.5%.

`COc1ccc(CNC(=O)c2cc3c(=O)[nH]c4ccccc4c3s2)cc1`: the activity change, negative = inhibition was -33.6% (active).

On to `COc1ccc(-c2cccc(NS(=O)(=O)c3cc(C)c(OC)c(C)c3C)c2)nn1`, for which the activity change, negative = inhibition is -20.7%.

For the molecule `CCOC(=O)c1c(NC(=O)C(C)Sc2c[nH]c3ccccc23)sc2c1CCC2` (configuration not stated), the activity change, negative = inhibition is 4.04%.

As to `O=C(NCc1ccc(Cl)cc1)c1cc2c(nc3sccn32)s1`, the activity change, negative = inhibition was -58.9% (active).

In the case of `O=C(Nc1ccc2ccccc2c1)Nc1ccc2snnc2c1`, the activity change, negative = inhibition was -44.8% (active).

Consider `Cc1ccc(N(CC(=O)NCc2ccc(Cl)cc2)S(=O)(=O)N(C)C)cc1`, for which the activity change, negative = inhibition is 27%.

For the molecule `CC1CCN(S(=O)(=O)c2ccc3c(ccn3CC(=O)O)c2)CC1`, the activity change, negative = inhibition is -15%.

As to `Cn1nnnc1SCCCNCc1ccc(Cl)cc1`, the activity change, negative = inhibition was -11.8%.

On to `COc1ccc(S(=O)(=O)c2c(Nc3ccc(C)cc3)sc(C(=O)c3ccc(C)cc3)c2N)cc1`, for which the activity change, negative = inhibition was -13.4%.

On to `Clc1cc(-c2ccc(/C=N/n3cnnc3)o2)ccc1Br`, for which the activity change, negative = inhibition was -8.28%.

Take `Cc1ccc2nc(COc3cccc(NC(=O)c4cccc(Cl)c4)c3)cc(=O)n2c1`: the activity change, negative = inhibition is 3.14%.

Regarding `O=C(Nc1ccccc1Cc1ccccc1)c1ccc2c(c1)SC1=NS(=O)(=O)CCN12`, the activity change, negative = inhibition is -30.1% (active).

For the molecule `COc1cc2nc(SCC(=O)Nc3ccccc3F)n3nc(-c4ccccc4)nc3c2cc1OC`, the activity change, negative = inhibition is -6.83%.

Regarding `CCC(C)Nc1oc(-c2ccc(COc3ccc(Cl)cc3)o2)nc1C#N` (configuration not stated), the activity change, negative = inhibition was -2.28%.

Take `O=C(CSc1nnc(-c2ccncc2)n1-c1ccccc1)Nc1ccc(Cl)c(Cl)c1`: the activity change, negative = inhibition was 7.05%.

As to `Cc1ccccc1Nc1nn2c(=O)c3ccc(C(=O)NCCc4ccc(Cl)cc4)cc3nc2s1`, the activity change, negative = inhibition was -2.1%.

For `Cc1cccc(C(=O)Nc2ccc(S(=O)(=O)N3CCCCC3c3cccnc3)cc2)c1` (configuration not stated), the activity change, negative = inhibition is -26.5%.

For `CCc1ccc2oc(-c3ccc(C)c(NC(=O)/C=C/c4ccco4)c3)nc2c1`, the activity change, negative = inhibition is -0.213%.
